Assay results as given in PubChem BioAssay (EPA / NIEHS).
Inconclusive results are not listed. Calls of active or inactive are those of the source. How the source made its calls, unless noted: active means hit-call score of the fitted dose curve at least 0.9, where 1 is the maximum; inconclusive means response in the unintended direction; inactive means score below 0.9.

Experiments:
[1] = TOX21_p53_BLA_p2_viability: Viability Assessment in the Tox21 HCT-116 p53 Agonism Beta-lactamase Assay, Phase 2 (AID 2283591);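 further: compound exposure lasted 16 h at 37 °C; actives lower the ATP signal meaning cytotoxicity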
Summary of the method: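 HCT116 p53-bla cells, 4000/well, dosed after 5 h plating (217-fold dilution of DMSO stocks) and incubated 16 h at 37C. Viability taken as cellular ATP by CellTiter-Glo luminescence after 30 min RT; signal loss marks cytotoxicity.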

[2] = biological target: Cellular tumor antigen p53 (Homo sapiens) (UniProt P04637); assay: TOX21_p53_BLA_p3_ratio: Tox21 HCT-116 p53 Agonism Beta-lactamase Assay, Ratio, Phase 3 (AID 2283596)
Summary of the method: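 HCT116 p53-bla cells (4000/well) given compound in DMSO (217-fold dilution) after 5 h, incubated 16 h at 37C. CCF4-AM substrate 2 h at room temperature; 460/530 nm emission ratio, gain fitted against DMSO.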

[3] = TOX21_p53_BLA_p4_viability: Viability Assessment in the Tox21 HCT-116 p53 Agonism Beta-lactamase Assay, Phase 4 (AID 2283597);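 further: hits lower the luminescence signal meaning cytotoxicity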
Summary of the method: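 Cells plated, 5 h pre-incubation; DMSO compounds pinned (217-fold dilution); 16 h, 37C/5% CO2; CCF4-AM 2 h RT; CellTiter-Glo 30 min RT; luminescence read.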

[4] = TOX21_p53_BLA_p5_viability: Viability Assessment in the Tox21 HCT-116 p53 Agonism Beta-lactamase Assay, Phase 5 (AID 2283600)
Summary of the method: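 4000 cells/well; 5 h pre-incubation; DMSO compounds pin-transferred, 217-fold dilution; 16 h, 37C/5% CO2; CCF4-AM 2 h RT; CellTiter-Glo 30 min RT; luminescence.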

[5] = biological target: Cellular tumor antigen p53 (Homo sapiens) (UniProt P04637); assay: TOX21_p53_BLA_p4_ratio: Tox21 HCT-116 p53 Agonism Beta-lactamase Assay, Ratio, Phase 4 (AID 2283601)
Summary of the method: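 HCT-116 p53 beta-lactamase reporter cells (4000/well) preincubated 5 h, then compound (217-fold dilution of DMSO stock) for 16 h at 37C. CCF4-AM substrate added 2 h at room temperature; 460/530 nm emission ratio fitted upward versus DMSO.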

[6] = biological target: Cellular tumor antigen p53 (Homo sapiens) (UniProt P04637); assay: TOX21_p53_BLA_p5_ratio: Tox21 HCT-116 p53 Agonism Beta-lactamase Assay, Ratio, Phase 5 (AID 2283599)
Summary of the method: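 HCT-116 p53-bla cells (4000/well) plated 5 h, dosed with compound (217-fold DMSO dilution) for 16 h at 37 C; CCF4-AM substrate 2 h at room temperature. Activity is the 460/530 nm emission ratio (405 nm excitation), fitted in gain-of-signal direction versus DMSO.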

[7] = CCTE_Harrill_HTTr_Viability_MCF7: CCTE's 6-hour Cell Viability Assessment for the High-Throughput Transcriptomics (HTTr) Platform, in MCF-7 cells cultured in DMEM + 10% fetal bovine serum, Harrill Lab (AID 2284010; active means hit-call score of the fitted dose curve at least 0.9, where 1 is the maximum; inactive means score below 0.9)
Summary of the method: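 MCF-7 cells in DMEM + 10% FBS, 384-well, exposed 6 h to an eight-point dilution series. Membrane integrity scored by high-content imaging of propidium iodide exclusion; bidirectional fit versus DMSO.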

[8] = CCTE_Harrill_HTTr_Apoptosis_MCF7: CCTE's 6-hour Apoptosis Assessment for the High-Throughput Transcriptomics (HTTr) Platform, in MCF-7 cells cultured in DMEM + 10% fetal bovine serum, Harrill Lab (AID 2284011; active means hit-call score of the fitted dose curve at least 0.9, where 1 is the maximum; inactive means score below 0.9)
Summary of the method: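 MCF-7 (DMEM + 10% FBS), 384-well; 8-pt dilution series, 6 h chemical exposure; caspase-3/7 activation via CellEvent Caspase 3/7 Green, HCI; bidirectional fit vs DMSO.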

[9] = CCTE_Harrill_HTTr_CellCount_MCF7: CCTE's Cell Proliferation Assessment for the High-Throughput Transcriptomics (HTTr) Platform, Harrill Lab (AID 2284012);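 further: cells exposed to compound for six hours; intended direction is loss of nuclei count meaning fewer cells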
Summary of the method: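 MCF7 cells exposed 6 hours to an eight-point dilution series; Hoechst-stained nuclei counted by high-content imaging. Bidirectional curve fitting against DMSO baseline.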

Measured: outcome

Sequence of Cellular tumor antigen p53 (Homo sapiens) (P04637 whole entry, looked up): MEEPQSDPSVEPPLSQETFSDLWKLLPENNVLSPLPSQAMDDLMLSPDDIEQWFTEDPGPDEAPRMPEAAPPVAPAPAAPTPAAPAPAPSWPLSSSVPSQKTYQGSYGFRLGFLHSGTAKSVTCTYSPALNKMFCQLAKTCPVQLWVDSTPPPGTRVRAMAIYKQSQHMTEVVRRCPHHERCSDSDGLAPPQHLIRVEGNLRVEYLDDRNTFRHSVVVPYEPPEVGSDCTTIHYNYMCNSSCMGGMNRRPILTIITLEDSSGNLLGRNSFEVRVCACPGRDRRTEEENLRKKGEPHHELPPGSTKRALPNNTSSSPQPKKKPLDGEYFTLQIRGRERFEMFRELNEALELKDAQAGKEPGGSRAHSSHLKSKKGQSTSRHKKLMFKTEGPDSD

ClC1=C(Cl)C1(Cl)Cl
inactive: [1] | [2] | [3] | [4] | [5]

O=Cc1cccc([N+](=O)[O-])c1
inactive: [1] | [2] | [3] | [6] | [5]

O=C1c2ccccc2C(=O)c2cc(Cl)ccc21
inactive: [1] | [2] | [3] | [4]

Cc1cccc(C)c1NC(=O)C1CCCCN1C (centres undefined)
inactive: [1] | [2] | [6] | [4]

CCO[Si](OCC)(OCC)OCC
inactive: [1] | [2] | [3] | [6] | [5]

CCN(CC)CCOC(=O)C(Cc1cccc2ccccc12)CC1CCCO1 (centres undefined)
inactive: [1] | [2] | [3] | [5]

CC[N+](CC)(CCNC(=O)C(=O)NCC[N+](CC)(CC)Cc1ccccc1Cl)Cc1ccccc1Cl
inactive: [1] | [2] | [3] | [5]

CC(C)CCCC(C)NC(C)C (centres undefined)
inactive: [1] | [2] | [6]

COc1ccc(Br)c(C)c1
inactive: [1] | [2] | [3] | [5]

Cc1ccc(=O)n(-c2ccccc2)c1
inactive: [1] | [2] | [3] | [6] | [5]

CC[C@H]1OC(=O)[C@H](C)[C@@H](O[C@H]2C[C@@](C)(OC)[C@@H](O)[C@H](C)O2)[C@H](C)[C@@H](O[C@@H]2O[C@H](C)C[C@H](N(C)C)[C@H]2O)[C@](C)(O)C[C@@H](C)[C@@H]2N[C@@H](COCCOC)O[C@@H]([C@H]2C)[C@]1(C)O
inactive: [1] | [2] | [6] | [4] | [5]

OCC1(CO)COCOC1
inactive: [1] | [2] | [6] | [4] | [5]

CCOc1ccc(NC(=S)Nc2ccc(OCC)cc2)cc1
inactive: [1] | [2] | [3] | [5]

O=C(Nc1cccc2c(=O)cc(-c3nn[nH]n3)oc12)c1ccc(OCCCCc2ccccc2)cc1
inactive: [1] | [2] | [3] | [4]

CC(O)CO (centres undefined) (tested in a mixture with another compound)
inactive: [1] | [2] | [3] | [5]

O=C1OC(CN2CCOCC2)CN1N=Cc1ccc([N+](=O)[O-])o1 (centres undefined)
inactive: [1] | [2] | [6] | [5]

CCCNC(C)C(=O)Nc1c(C)csc1C(=O)OC (centres undefined)
inactive: [1] | [2] | [6] | [4]

OCCCC1CCCCC1
inactive: [1] | [2] | [6] | [4] | [7] | [8] | [9]

CCCCCCCCCCCCCCCCSCC(COC)COP(=O)([O-])OCC[N+](C)(C)C (centres undefined)
inactive: [1] | [2] | [3] | [5]

Cc1c(I)c(=O)n(-c2ccccc2)n1C
inactive: [1] | [2] | [6] | [4] | [5]

NC(=O)NC(=O)Cc1ccccc1
inactive: [1] | [2] | [3] | [6] | [5]

CCN(CC)CCc1nc(-c2ccccc2)no1
inactive: [1] | [2] | [6] | [5]

CCCc1nc(C(C)(C)O)c(C(=O)OCc2oc(=O)oc2C)n1Cc1ccc(-c2ccccc2-c2nn[nH]n2)cc1
inactive: [1] | [2] | [6]

O=C(O)CNC(=O)c1ccccc1I
inactive: [1] | [2] | [6] | [4]

CC(O)CN(CCCN(C)C)CCCN(C)C (centres undefined)
inactive: [1] | [2] | [6] | [4] | [5]

COC(=O)C(CN)c1c[nH]c2ccc(OC)cc12 (centres undefined)
inactive: [1] | [2] | [6] | [4] | [5]

CN1C(=O)C[C@@H](C(=O)N[C@@H](Cc2cnc[nH]2)C(=O)N2CCC[C@H]2C(N)=O)NC1=O
inactive: [1] | [2] | [6] | [4] | [5]

CCCCCC
inactive: [1] | [2] | [6] | [5]
